The values below come from PubChem BioAssay (Tox21).

Each structure is given as a SMILES string. Values joined by “and” are separate entries in the source; they are usually repeats but may differ in a detail not shown here. Identical values can stand only once. Results filed as inconclusive are left out. Entries that show only a call come without a potency. Where a structure was tested more than once in an assay, its records may differ in their call. Active and inactive are the calls of the source. Calls come from the whole dose curve; as a rule, active = well fitted inhibition curve with a large enough effect in the repeat runs; inconclusive = weak or mixed curves; inactive = no such curve, though single readings can be large or run the other way.
Potency is the fitted concentration of half-maximal effect.

Cytochrome P450 2D6 (Homo sapiens), sequence (P10635 whole entry, looked up): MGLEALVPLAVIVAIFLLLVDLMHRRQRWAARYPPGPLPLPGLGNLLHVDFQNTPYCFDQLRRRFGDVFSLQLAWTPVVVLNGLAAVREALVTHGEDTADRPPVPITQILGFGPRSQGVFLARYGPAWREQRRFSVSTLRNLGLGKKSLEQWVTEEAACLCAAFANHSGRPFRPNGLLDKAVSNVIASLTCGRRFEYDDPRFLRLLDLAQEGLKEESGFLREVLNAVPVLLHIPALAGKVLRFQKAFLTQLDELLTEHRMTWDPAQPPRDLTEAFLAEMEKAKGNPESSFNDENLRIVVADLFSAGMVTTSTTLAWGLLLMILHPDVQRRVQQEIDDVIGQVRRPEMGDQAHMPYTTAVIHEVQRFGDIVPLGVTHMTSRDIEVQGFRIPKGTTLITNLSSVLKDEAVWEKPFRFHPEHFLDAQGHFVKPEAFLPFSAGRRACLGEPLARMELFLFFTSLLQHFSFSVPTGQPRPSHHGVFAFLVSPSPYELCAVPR

The target of the test is Cytochrome P450 2D6 (Homo sapiens) (UniProt P10635). As to the kind of experiment: Cytochrome P450 Family 2 Subfamily D Member 6 (CYP2D6) small molecule antagonists: luciferase reporter qHTS assay (AID 1671196). Note: nearly all actives have a fitted effect of over 50% in size. The conditions noted are these: P450-Glo CYP2D6 enzyme assay, luciferin luminescence, 1 h; series mostly up to 115 µM; activity change, negative = inhibition: at the top concentration. The text has this:
U.S. Tox21 Program National Center for Advancing Translational Sciences [NCATS] U.S. Environmental Protection Agency [EPA] National Institutes of Environmental Health Sciences [NIEHS] National Toxicology Program [NTP] U.S. Food and Drug Administration [FDA] Tox21 Assay Overview: Cytochrome P450 (CYP) enzymes are membrane-bound hemeproteins that play a key role in metabolism of drugs and xenobiotics. Evaluation of the effect of chemicals on CYP isozymes is useful to minimize the adverse drug reactions and toxicities in drug development process. Tox21 chemicals were tested for their effect on CYP enzyme activities by using P450-Glo (TM) screening systems (Promega Corporation, Madison, WI). These systems provide a luminescent method containing proluciferin substrates and are converted to luciferin products by CYP isozymes. The luciferin products formed are detected with a luciferin detection reagent, and the amount of light produced is proportional to CYP activity. P450-Glo (TM) CYP2D6 screening system (Catalog. No. V9890) was used to detect the compounds that interfere in CYP2D6 activity.
Tox21 Assay Protocol Summary: Two ul of enzyme-substrate mix was dispensed into medium binding white/solid 1536-well plates (Greiner Bio-One North America Inc., Monroe, NC) using a BioRaptr Flying Reagent Dispenser (FRD, Beckman Coulter, Brea, CA). […] The assay plates were incubated at room temperature for 10 min. Then 2 ul of NADPH regeneration solution was added to each well of the assay plates using an FRD and incubated at room temperature for 1 h. The reaction was stopped by adding 4 ul of detection reagent using an FRD and after 20 min incubation at room temperature the luminescence signal was measured using a ViewLux plate reader (Perkin Elmer, Shelton, CT). Data were expressed as relative luminescence units.
A general note: A reporter such as luciferase makes a cellular process visible.
On to `O=C1CCCN1`, for which the Potency entry was “inactive”.

Take `OCCN(CCO)CCO`: the Potency result was “inactive”.

On to `Cc1ccccc1O`, for which the Potency result is “inactive”.

Consider `c1ccc2c(c1)Oc1ccccc1O2`, for which the Potency entry is “inactive”.

For the molecule `CCOP(OCC)OCC`, the Potency was 91 µM (active) and 35.6 µM (active).

Consider `CCOC(=O)c1ccccc1C(=O)OCC`, for which the Potency result is “inactive”.

For `CC(C)OC(=O)Nc1ccccc1`, the Potency entry was “inactive”.

For the molecule `CCOP(=S)(OCC)SCCSCC`, the Potency is 20.6 µM (active) and inactive.

Regarding `CCCCOC(=O)c1ccccc1C(=O)OCCCC`, the “activity change, negative = inhibition” value was -8.79% (inactive).

Take `c1cc2c3c(cccc3c1)CC2`: the Potency result was “inactive”.

With `Clc1cccc(Cl)c1Cl`, the Potency entry is “inactive”.

Regarding `Cc1cc(-c2cc(C)c(N)c(C)c2)cc(C)c1N`, the Potency is 22.5 µM (active) and 15.6 µM (active).

Take `O=NN1CCCCCCC1`: the Potency entry is “inactive”.

`c1ccc(-c2ccccc2)cc1`: the Potency entry is “inactive”.

Regarding `COC(=O)c1ccccc1N`, the Potency result was “inactive”.

As to `O=c1ccc(=O)[nH][nH]1`, the Potency result was “inactive”.

As for `c1ccc(OP(Oc2ccccc2)Oc2ccccc2)cc1`, the Potency entry is “inactive”.

For `O=c1[nH]c(=O)[nH]c(=O)[nH]1`, the Potency is 63.2 µM (active) and inactive.

Take `CC(Oc1ccc(Cl)cc1Cl)C(=O)O` (stereo not given): the “activity change, negative = inhibition” value was -14.3% (inactive).

As for `CC(C)N1C(=O)c2ccccc2NS1(=O)=O`, the “activity change, negative = inhibition” value was -9.39% (inactive).

Consider `Nc1ccc(Cc2ccc(N)cc2)cc1`, for which the “activity change, negative = inhibition” value is -23.1% (inactive).

For the molecule `c1ccc2c(c1)oc1ccccc12`, the Potency result is “inactive”.

As for `CC(C)NC(=O)N1CC(=O)N(c2cc(Cl)cc(Cl)c2)C1=O`, the Potency entry is “inactive”.

As to `CC(C)=C[C@@H]1[C@@H](C(=O)OCc2coc(Cc3ccccc3)c2)C1(C)C`, the Potency result is “inactive”.

As for `Nc1ccccc1C(=O)O`, the Potency is 63.6 µM (active) and inactive.

On to `CC(C)C#N`, for which the Potency entry is “inactive”.

Turning to `COC(=O)NC(=S)Nc1ccccc1NC(=S)NC(=O)OC`, the Potency result is “inactive”.

On to `Clc1ccccc1Cl`, for which the Potency entry is “inactive”.

Turning to `CC1C=[C-]C=C1.[C-]#[O+].[C-]#[O+].[C-]#[O+].[Mn]`, the Potency entry is “inactive”.

`CCC12COCN1COC2`: the Potency entry is “inactive”.

As for `Clc1ccc(Cl)cc1`, the Potency result is “inactive”.

With `CC(C)(C)C(O)(CCc1ccc(Cl)cc1)Cn1cncn1` (stereo not given), the Potency was 28.6 µM (active) and 35.6 µM (active).

As to `COP(N)(=O)SC` (stereo not given), the Potency result is “inactive”.

For `CCC(C)(CC)c1cc(NC(=O)c2c(OC)cccc2OC)on1`, the “activity change, negative = inhibition” value was -18.7% (inactive).

Consider `BrCCBr`, for which the Potency is 43.6 µM (active) and inactive.

On to `COCCl`, for which the “activity change, negative = inhibition” value was -21.9% (inactive).

With `O=[N+]([O-])c1ccc([As](=O)(O)O)cc1`, the Potency result was “inactive”.

Turning to `OC(O)C(Cl)(Cl)Cl`, the Potency result is “inactive”.

Consider `CC(C)(C)OOC(C)(C)C`, for which the “activity change, negative = inhibition” value was -15% [at 53 µM] (inactive).

For the molecule `O=[N+]([O-])c1ccccc1`, the Potency is 16.4 µM (active) and inactive.
